Compound activity: PubChem, National Center for Advancing Translational Sciences (NCATS)
Many of the other results were omitted from the sample, so hits are more common in it than they were.
AmpC no deterg: inhibitors of E. coli AmpC beta-lactamase without detergent; AmpC nitrocefin hydrolysis, absorbance 480 nm, 0.0001% Triton; Potency, µM (highest dose often 57.1 µM), without a hit: at the top dose activity change, negative = inhibition, most hits filed as inhibitors; 0.52% of 330,000 active; AID 485341;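 note: potency is the fitted concentration of half-maximal effect; plate controls were no compound for no effect and no enzyme for full effect; nearly all actives have a fitted effect of over 20% in size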
Target sequence (P00811 whole entry, looked up): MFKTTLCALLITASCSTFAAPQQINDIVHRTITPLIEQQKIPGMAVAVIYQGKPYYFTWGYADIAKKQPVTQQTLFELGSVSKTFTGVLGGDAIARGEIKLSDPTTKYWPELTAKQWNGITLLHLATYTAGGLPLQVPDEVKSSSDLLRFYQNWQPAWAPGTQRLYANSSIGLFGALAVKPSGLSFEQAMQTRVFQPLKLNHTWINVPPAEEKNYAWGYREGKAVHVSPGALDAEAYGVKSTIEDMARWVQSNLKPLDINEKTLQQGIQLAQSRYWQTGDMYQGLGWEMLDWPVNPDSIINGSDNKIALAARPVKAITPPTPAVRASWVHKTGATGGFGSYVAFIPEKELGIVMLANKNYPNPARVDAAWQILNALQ
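AmpC (5.3 nM in the dispensed reagent) in 20 mM phosphate pH 7.0 with 0.01% (detergent screen) or 0.0001% Triton X-100 was preincubated with compounds for 15 min at room temperature. Nitrocefin was then added from an 800 uM solution, and hydrolysis was followed at 480 nm.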
AmpC detergent: inhibitors of E. coli AmpC beta-lactamase with detergent; P00811; 0.041% of 370,000 active; AmpC hydrolysis of nitrocefin, absorbance 480 nm, 0.01% Triton; Potency, µM (titrated, usually from 114 µM), for the others: at the highest dose activity change, negative = inhibition, usual class: inhibitors;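 note: potency is the fitted concentration of half-maximal effect; 0% = no-compound wells and -100% = no-enzyme wells; nearly all actives have a fitted effect of over 25% in size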
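AmpC (5.3 nM in the dispensed reagent) in 20 mM phosphate pH 7.0 with 0.01% (detergent screen) or 0.0001% Triton X-100 was preincubated with compounds for 15 min at room temperature. Nitrocefin was then added from an 800 uM solution, and hydrolysis was followed at 480 nm.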
Cycloheximide cs: counter-screen hit for Shiga toxin inhibitors, cycloheximide. cell reporter, cycloheximide protein synthesis inhibition counterscreen. max response, %. 12% of 300,000 active. AID 2314; in the data active = max response mostly above about 13%, no sharp cut-off; inactive = mostly below about 14%; note: read at 38.3 µM for the half of the compounds with a filed dose; 0% is about no effect
NS1 function inh: influenza NS1 inhibition. Potency, µM (top dose mostly 46.1 µM), for the others: top-dose activity, positive = more growth. 0.4% of 270,000 active; calls by dose curve; note: potency is the fitted concentration of half-maximal effect; actives are rising curves; nearly all actives have a fitted effect of over 50% in size
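S. cerevisiae expressing influenza A NS1, grown in glucose, washed, then diluted 1:100 into pH 6.0 -URA galactose medium with 23 nl compound. Growth recovery read as OD600; NS1-free strain serves as control.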
Shiga toxin inh: inhibitors of Shiga toxin in Vero cells; 9.2% of 290,000 active; AID 2315; Vero cells, Shiga toxin protein synthesis inhibition reporter; inhibition, % at 38.7 µM; in the data active = inhibition mostly above about 28%, no sharp cut-off; inactive = mostly below about 43%; note: 0% is about no effect
The depositor's hits bear a star; u = inconclusive; x = no result shown; ! = not confirmed by another sample. Unless noted, calls come from the whole dose curve; as a rule, active = well fitted curve in the direction sought with a large enough effect; inconclusive = small, poorly fitted or top-dose-only effect, or another doubt; inactive = no such curve, though single readings can be large; an effect the other way counts as inactive or inconclusive.

SMILES	AmpC no deterg	AmpC detergent	Cycloheximide cs	NS1 function inh	Shiga toxin inh
Cc1ccc(SCCN2CCN(C)CCC2=O)cc1	7%	-8%	28*!	-7%	77*
O=[N+]([O-])c1ccc(O)c(/C=N/NC(=S)Nc2ccc(Cl)cc2Cl)c1	-40%	-6%	-2	-4%	28
O=C(Cn1cc(Cl)c([N+](=O)[O-])n1)NCCC1=CCCCC1	-15%	6%	15*	4%	17
COc1cccc(C(=O)/C=C/Nc2cccc(O)c2)c1	-25%	u	-1	-70%	-10
CCn1cnc2cc(NS(=O)(=O)c3ccc(OC)c(OC)c3)ccc21	-8%	-9%	-2	3%	-5
O=[n+]1cc(-c2ccccc2)n([O-])c2c1CCCCC2	-58%	x	16*	5%	-5
COc1cc(C2NC(=O)CCC2[N+](=O)[O-])cc(Br)c1OC (stereo not drawn)	-12%	-2%	-6	6%	-7
CCOC(=O)N1CCC(Nc2nc3ccccc3n3nnnc23)CC1	-8%	-2%	19*	-5%	54
O/N=C/c1ccc(OCc2ccccc2F)c(Cl)c1	-15%	-2%	52*	-11%	53*
CCOC(=O)C1=C(N)Oc2ccc(Br)cc2C1C(C#N)C(=O)OCC (stereo not drawn)	x	x	-3	x	-4
O=C(/C=C/Sc1ccccc1)c1ccc(Cl)cc1	-31%	-12%	68*	-13%	116*
Cc1cccc(NC(=S)NC2CCCC2)c1	-7%	8%	9	10%	19
N#Cc1cc2cc3c(cc2nc1N1CCCCC1)OCCO3	-12%	-5%	22*	4%	46
C(=N\N(c1ccccc1)c1ccccc1)/c1ccc2c(c1)OCO2	-29%	0%	-2	9%	-13
CCOc1ccc(-c2noc(CCCC(=O)NC3CCCCC3)n2)cc1OC	89%	6%	-5	-2%	-9
N=C1C(c2nc3ccccc3s2)=C(O)CN1CCCO	-29%	1%	14	-9%	-12
O=C(Cn1ncc2c([nH]c3ccccc32)c1=O)Nc1cccc(C(F)(F)F)c1	x	12%	x	x	x
COc1ccc(-c2cc(C(F)(F)F)nc(SCC(=O)NCC(C)C)n2)cc1OC	x	19%	x	x	x
COc1ccc(OC)c(NC(=O)CSc2nccn2-c2cc(C)cc(C)c2)c1	x	6%	x	x	x
CCn1c(SCC(=O)c2ccccc2)nnc1-c1cccnc1	4%	3%	44*	2%	46
Cc1cnc(C(=O)OCC(=O)Nc2c(Cl)cc(Cl)cc2Cl)cn1	-22%	-6%	x	x	x
O[C@@H](c1cc([C@@]23C[C@H]4CC[C@@H]2C[C@H](C4)C3)nc2c(Cl)cc(Cl)cc12)C1CCCCN1 (stereo partly drawn)	x	x	x	-3%	x
Cc1cc(CNC(=O)c2ccc3nc(Cc4ccccc4F)oc3c2)nn1C	63%	1%	42*	-18%	94*
N#C/C(=C\c1ccc(OCc2ccc(Cl)cc2)cc1)C(=O)Nc1cccc(C(=O)O)c1	-16%	-9%	18*	-40%	34*
COc1ccc(OC)c(C2C(C#N)=C(N)Oc3c2c(C)nn3-c2ccc(C)cc2)c1 (stereo not drawn)	-21%	5%	-4	-16%	-6
SMILES	AmpC no deterg	AmpC detergent	Cycloheximide cs	NS1 function inh	Shiga toxin inh
COc1ccc2cnn(-c3ccc(OC(F)(F)Cl)cc3)c(=O)c2c1OC	-11%	6%	1	0%	-10
CC(=O)N(NC(=O)c1ccccc1Cl)C1CC(=O)N(c2ccc(C)cc2)C1=O (stereo not drawn)	-7%	0%	-2	-9%	-20
O=C(CN(Cc1ccc(F)cc1)S(=O)(=O)c1ccc(S(=O)(=O)N2CCOCC2)cc1)Nc1ccccc1	-2%	-8%	0	1%	-8
Cc1ccc(CNC(=O)C2CCC(=O)N(CCc3ccccc3)C2)s1 (stereo not drawn)	22%	-3%	54*	-9%	34
C=CCn1c(C)cc(C(=O)COc2ncnc3sccc23)c1C	-17%	-12%	40*	-12%	120
COC(=O)/C(C#N)=C/c1c(N2CCN(c3ccccc3)CC2)nc2ccccn2c1=O	58%	-11%	21	3%	23
Cc1cc(C=C2C(=O)c3ccccc3C2=O)c(C)n1-c1cccc(C(=O)O)c1	-27%	5%	43*	x	104*
CC(C)C[C@H](NC(=O)c1ccc(NCc2cnc[nH]2)cc1-c1cccc2ccccc12)C(=O)O	x	x	-7	x	-9
CCOC(=O)C1C2C=CC3(CN(c4ccc(Cl)c(F)c4)C(=O)C13)O2 (stereo not drawn)	-10%	-10%	-1	u	-11
O=C(c1cc(COc2cccc(C(F)(F)F)c2)on1)N1CCC(Oc2cccnc2)CC1	122%	-12%	14	-56%	3
COc1ccc(NC(=O)Cn2cnc3c(nc4n3CCCCC4)c2=O)cc1Cl	x	1%	x	x	x
COc1ccc(NC(=O)N2CCCC(c3ccccc3)C2)cc1 (stereo not drawn)	-2%	-14%	17*	-6%	47
CC(=O)c1ccc(N2CCN(c3ncccn3)CC2)cc1	-1%	-2%	29*	16%	48
Cc1ccc2oc(=O)c(/C=C(\O)C(C)(C)C)nc2c1	-25%	-11%	10	x	28
O=C(/C=C/c1ccccc1)NC1CC2CCC1C2 (stereo not drawn)	-28%	0%	45*	2%	106*
O=C(Nc1nc(-c2ccc(S(=O)(=O)N3CCCC3)cc2)cs1)c1ccco1	-28%	-18%	5.2*	-38%	22*
O=C(NCc1cccs1)c1ccncc1	1%	-2%	-1	9%	16
CN(C)S(=O)(=O)N1CCC(Oc2cccc(C(=O)NCCC3=CCCCC3)c2)CC1	67%	u	24*	-9%	63*
Cc1ccc(NC(CC(=O)c2ccccc2)c2ccc(F)cc2)cc1 (stereo not drawn)	-34%	-7%	50*	-10%	69*
CCc1nc(SCC(=O)c2cccs2)c2oc3ccccc3c2n1	29%	u	27*	-1%	44
C/C(=N\Nc1ccc2nncn2n1)c1cccs1	-14%	-6%	41*	-8%	21
COc1cc(/C=N/NC(=O)CSc2ccccn2)ccc1O	-22%	4%	6	5%	23
CCC(CC)NC(=O)/C=C/c1ccccc1Cl	-32%	0%	35*	5%	69*
Cc1nn(CC(=O)NCc2ccccc2)c(=O)c2cccn12	-1%	0%	13	-14%	20
Cc1ccc(NC(=O)COc2ccc(Br)cc2CO)cc1	-27%	-2%	26*	-72%	69
SMILES	AmpC no deterg	AmpC detergent	Cycloheximide cs	NS1 function inh	Shiga toxin inh
O=C(CSc1nc2c([nH]c3ccccc32)c(=O)n1-c1ccc(Cl)cc1)NC1CCCCC1	x	1%	x	x	x
CCOC(=O)COc1ccccc1C(=O)c1cnn(-c2ccccc2)c1	17%	-5%	59*	-33%	111*
COc1ccc2oc(=O)c(C(=O)N3CCN(c4ccccc4)CC3)cc2c1	27%	-8%	19*	-17%	78
Cc1ccc(C)c(N(CC(=O)NC2CCCCC2)C(=O)c2snc(C(N)=O)c2N)c1	1%	-16%	-4	13%	-7
COc1ccc(CNC(=O)Nc2cc(C)cc(C)c2)cc1	0%	-3%	24*	-5%	48*
O=C(CNC(=O)c1ccccc1Cl)OCC(=O)N1CCc2ccccc21	-18%	6%	41*	x	127*
Cc1cccc(N2CCN(C(=O)CCNS(=O)(=O)c3cccs3)CC2C)c1 (stereo not drawn)	15%	-9%	16*	-2%	66*
CC(C)c1ccc(/C=N/NC(=O)C2CCCC2)cc1	-21%	-11%	80*	-23%	88*
Cc1c(-c2ccc(Cl)cc2)c(=O)oc2c(CN3CCN(CCO)CC3)c(O)ccc12	x	9%	x	x	x
Cc1ccc(CN2C(=O)c3oc4ccc(C)cc4c(=O)c3C2c2ccc(O)cc2)cc1 (stereo not drawn)	x	26%	x	x	x
COc1ccc(CCN2CC(C(=O)NCc3nc(C)c(C)s3)CCC2=O)cc1 (stereo not drawn)	67%	u	-2	3%	-4
